# Hits are enriched below; roughly 2.5% of the tested compounds scored in any of these assays.
# HIV Env fusion: inhibitors of HIV-1 Env-driven cell-cell fusion, primary screen, HeLa-JRFL effector, CEM21 target cells, luciferase. inhibition, % at 12.3 µM. actives 1.1% (n = 360,000);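 active = mean replicate inhibition score of at least 50 and every replicate individually at or above 50; inconclusive = only one of the two criteria met; inactive = mean below 50 and not all replicates reaching 50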;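 note: 0% = plate neutral controls and 100% = maraviroc near 300 nM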
# EWS-Fli inh: EWS/Fli-driven NR0B1 reporter inhibitors, primary screen, A673 cells, NR0B1 luciferase, luminescence, MLPCN library | viability-normalised | inhibition, % at 12.6 µM | actives 0.67% (n = 350,000) | AID 651661, 2012;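 active = mean inhibition of at least 50% after viability correction, with every replicate also passing that limit; inconclusive = mean reaches 50% but only one of two replicates passes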;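 note: firefly luciferase signal divided by Alamar Blue viability fluorescence both relative to DMSO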
# FXN GAA850 act: FXN promoter activators, primary screen, cell-based, luciferase luminescence, HEK293 lucGAA850. HEK293 lucGAA850 FXN promoter luciferase reporter, 24 h; percent of 10 µM SAHA response. activation, % at 6 µM. actives 0.56% (n = 360,000);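 active = activation above the average of all compounds screened plus 3 SD, cutoff fixed separately per campaign, cut at about 7.5% in these data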;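 note: 0% = DMSO wells and 100% = 10 µM SAHA wells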
# PAX8 inh HTS: inhibitors of PAX8-driven TPO luciferase reporter, primary screen, RMG-I cells, single concentration | actives 1.2% (n = 360,000) | SteadyGlo, 24 h | AID 652154, 2013 | inhibition, % at 12.6 µM;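 active = mean replicate inhibition at least 60% with every replicate also reaching 60%; inconclusive = only one of the two criteria is met; inactive = mean below 60% and not all replicates reaching 60%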;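 note: luciferase light reporting Pax8 driven TPO promoter activity; plate controls were median of neutral control wells for no effect and mitoxantrone controls for full effect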
# F508del corr: F508del CFTR correction, initial screen, CFBE line, single point; CFBE cells, YFP halide quenching; stimulated with forskolin plus potentiator P3; % fluorescence drop versus neutral controls; activity (quench increase), % at 7.58 µM; actives 0.36% (n = 350,000); AID 720511, 2013;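 active = mean added fluorescence quench of at least 8% versus neutral control, with both replicates also reaching 8%; inconclusive = only one of the mean or replicate conditions met; inactive = mean below 8% and not both replicates reaching 8%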;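 note: cells transiently co-express mutant CFTR-F508del with the halide-sensitive YFP; corrector assay measuring rescue of mutant channel to the surface after 24 h compound exposure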
# Active calls of the source: *; ? = inconclusive; . = no result shown; [ ] = another dose, or the depositor's remark.
SMILES,HIV Env fusion,EWS-Fli inh,FXN GAA850 act,PAX8 inh HTS,F508del corr
CC(=O)OC1CCC2(C)C(CCC3C4CC=C(C(C)=O)C4(C)OC(=O)CC32)C1 (centres undefined),0.8,15.2,-14.5,100.5*,1.0
N#C[C@@H]1[C@H](c2ccc(C3=CCCC3)cc2)[C@H](CO)N1C(=O)NC1CCCCC1,.,-9.3,.,.,2.1
COc1ccc(-c2noc(-c3ccccc3F)n2)cc1,-243.5,8.4,4.3,-104.7,-0.5
CO[C@H](CN(C)C(=O)C1CC1)[C@H](C)CN(C(=O)Nc1ccc(C(F)(F)F)cc1)[C@@H](C)CO,55.6*[16.7 µM],-3.8,.,-19.3,-0.3
C[C@H](CO)N1C[C@H](C)[C@@H](CN(C)Cc2ccc(C(=O)O)cc2)Oc2ccc(NC(=O)Nc3ccc4c(c3)OCO4)cc2CC1=O,-10.1[16.7 µM],3.4,.,5.7,-2.5
C[C@H]1CN([C@@H](C)CO)C(=O)c2cc(NC(=O)Nc3cccc4ccccc34)ccc2O[C@H]1CN(C)Cc1ccc2c(c1)OCO2,15.7[16.7 µM],22.0,.,26.6,1.2
CCCN1[C@@H]2Cn3c(ccc(-c4ccccc4F)c3=O)[C@H]1[C@@H](C(=O)NCc1ccccn1)[C@@H]2CO,.,-6.0,.,-49.7,0.5
COc1ccc(C[C@H](N)C(=O)N[C@H]2[C@@H](O)[C@H](n3cnc4c(N(C)C)ncnc43)O[C@@H]2CO)cc1,31.3,5.6,-3.6,117.1*,-3.2
Cc1cccc(C)c1OCC(=O)OC/C(O)=C(\C#N)c1nc2ccccc2[nH]1,.,9.1,3.7,68.8*,-0.2
O=C(C#Cc1cccc([N+](=O)[O-])c1)c1ccccc1,.,.,-0.4,.,.
COc1cccc(-c2ncc3ccccc3c2COC(=O)N(C)C)c1,61.3*,3.7,-0.2,1.6,5.1
C[C@H](CO)N1C[C@H](C)[C@@H](CN(C)Cc2ccc(-c3ccccc3)cc2)Oc2ncc(-c3cccnc3)cc2C1=O,-3.1[16.7 µM],68.7*,.,.,0.1
Nc1ccn([C@@H]2O[C@H](CO)[C@@H](O)[C@@H]2O)c(=O)n1,47.0,43.1,-6.1,36.1,19.3*
COc1cccc(Nc2nc(C(N)COCc3ccccc3)cs2)n1 (centres undefined),?,17.4,4.3,23.0,4.3
C[C@H]1CCCCO[C@@H](CN(C)Cc2ccc(C(F)(F)F)cc2)[C@@H](C)CN([C@@H](C)CO)C(=O)c2cc(NS(=O)(=O)c3ccc(F)cc3)ccc2O1,17.3[16.7 µM],16.8,.,95.6*,-0.5
C[C@H]1CN([C@@H](C)CO)C(=O)c2cc(Br)cnc2O[C@@H]1CN(C)C(=O)C1CC1,-21.6[16.7 µM],-5.5,.,.,0.7
COC[C@@]12C[C@H]3C(=O)N(Cc4ccccc4)C(=O)[C@H]3[C@@H](CO1)/C2=C\c1ccccc1,-11.0[16.7 µM],-2.1,.,6.7,2.6
O=C1/C(=C/c2cccc(Br)c2)SC(=S)N1CCC(=O)N(CCO)c1ccccc1,10.0,6.5,0.1,89.8*,1.9
C[C@@H]1CN([C@@H](C)CO)C(=O)c2cc(-c3ccncc3)cnc2O[C@@H]1CN(C)C(=O)C1CC1,5.5[16.7 µM],-1.9,.,.,2.3
COc1ccc(NC(=O)N[C@H]2CC[C@H](CCNC(=O)CN3CCOCC3)O[C@H]2CO)cc1,-1.2[16.7 µM],0.9,.,-7.3,0.0
CCc1nnc(N/N=C/c2cc(Br)c(O)cc2O)n1N,7.9,3.1,-0.6,3.7,.
COc1ccc(C(=O)CCN2CCN(c3ccccc3OC)CC2)cc1,-21.8,-4.2,4.0,83.2*,-5.8
Cc1ccc(Nc2nc(-c3sc(C)nc3C)cs2)cc1,-194.0,-20.4,-1.4,-3.7,18.7*
C[C@@H]1CCCCO[C@H](CN(C)Cc2ccc(C(F)(F)F)cc2)[C@@H](C)CN([C@@H](C)CO)C(=O)c2cc(NS(=O)(=O)c3ccc(F)cc3)ccc2O1,33.0[16.7 µM],31.5,.,103.1*,2.6
O=C(NCc1nc2ccccc2[nH]1)c1ccc(S(=O)(=O)N2CCOCC2)cc1,.,.,-1.2,.,.
SMILES,HIV Env fusion,EWS-Fli inh,FXN GAA850 act,PAX8 inh HTS,F508del corr
CCS(=O)(=O)N1CCC2(CC1)CN(Cc1ccccc1OC)[C@@H](CO)c1c2c2ccc(OC)cc2n1C,.,6.1,.,25.1,-0.4
Cc1ccc(C(=O)NCCN2CCCC2)cc1,.,.,-1.3,.,.
COC(=O)[C@]12CCCCC=C1N(Cc1ccco1)C(=O)[C@H](CC(=O)NCCc1ccccc1OC)C2,91.9*,3.2,.,8.0,-5.1
COc1ccc(-c2cnc3c(c2)C(=O)N([C@H](C)CO)C[C@H](C)[C@H](CN(C)S(=O)(=O)c2ccc(C#N)cc2)O3)cc1,.,3.9,.,.,1.7
COC(=O)[C@]12C[C@H](CC(=O)NCCc3ccccc3OC)C(=O)N(Cc3ccccc3)C1=C[C@H](C(C)(C)C)O[C@@H]2C,20.3,7.9,.,1.3,1.2
Cn1cnc([N+](=O)[O-])c1Sc1nc(N)nc2c1ncn2C1OC(CO)C(O)C1O (centres undefined),41.5,49.3,1.4,.,-1.1
C[C@@H]1CN([C@@H](C)CO)S(=O)(=O)c2ccc(-c3ccccc3)cc2O[C@@H]1CN(C)Cc1ccccc1,51.8[16.7 µM],15.0,.,.,1.5
CCOC(=O)c1c(N)sc(C(N)=O)c1C,-208.8,.,0.8,-4.6,.
CCCN(CCC)Cc1c(C(=O)N/N=C/C(C)=C\c2ccco2)nnn1-c1nonc1N,13.7,12.8,-1.1,92.8*,-0.5
COC(=O)c1ccc(/C=C2/SC(=S)N(CCCC(=O)Nc3ccc(O)cc3)C2=O)cc1,0.4,.,-9.3,18.0,0.3
COc1ccccc1-n1cc([C@@H]2C[C@H]3CN(c4ccccc4)C(=O)[C@]34CCCN24)cn1,58.6*,-13.5,-13.4,97.8*,-3.8
O=C(C[C@@H]1C[C@H]2c3cc(NC(=O)C4CCOCC4)ccc3O[C@H]2[C@H](CO)O1)NCc1ccccc1F,87.1*[16.7 µM],1.4,.,6.3,-1.5
O=C1NCCN1Cc1ccc(F)cc1,-1.0,.,2.0,.,.
CO[C@H]1CN(C)C(=O)c2cc(NC(C)=O)ccc2OC[C@H](C)N(CCC(F)(F)F)C[C@@H]1C,-23.1[16.7 µM],17.5,.,-17.1,2.8
CCN1C(=O)CC(c2ccccc2)N(C2CCCC2)c2nc(Nc3ccc(C(=O)NC4CCN(C)CC4)cc3OC)ncc21 (centres undefined),.,.,-4.9,.,.
C/C(=N\NC(=O)COc1ccccc1-c1ccccc1)c1ccccn1,10.6,0.0,5.7,81.1*,-3.4
CC1=CC(=O)N(c2ccc(C)cc2)C1c1ccc(Cl)cc1 (centres undefined),2.4,-2.7,1.1,3.9,.
CCC1=NN=C(c2ccc(F)cc2)C(c2c[nH]c3ccccc23)N1O (centres undefined),102.9*,.,-0.4,.,.
CCn1c(/C=C/c2ccccc2C)nc2ccccc2c1=O,-4.6,-18.8,5.6,-45.8,0.8
CCCCOc1ccc(/C=C/C(=O)OCC(=O)N2CC(=O)Nc3ccccc32)cc1OCC,61.2*,24.7,1.2,15.8,-5.7
COc1ccc(-c2csc(C(C)(O)c3ccc(OC)cc3)n2)cc1 (centres undefined),20.1,2.8,1.6,15.5,-0.4
N#Cc1c2ccc([N+](=O)[O-])cc2[n+]([O-])n1-c1ccccc1,.,62.1*,-5.7,67.9*,-14.5
